Assay results from publication PMC9574860, “Chemical Toolkit for PARK7: Potent, Selective, and High-Throughput” (Journal of Medicinal Chemistry, 2022).
The whole screen tested about 7,900 compounds, of which about 400 (5.1%) showed an effect of 50% or more. Many of the other results were omitted from the sample, so strong results are more common in it than they were.

Target: Parkinson's disease protein 7 (PARK7/DJ1) (human, UniProt Q99497)
Test: primary screen, percent inhibition; read as competition with a fluorescent probe by fluorescence polarization; higher = more effect of the substance
Details: 100 µM
In short: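 Covalent fragments at 100 μM final were incubated 2 h with 0.2 μM PARK7, then 20 nM probe JYQ-107 added for a further 2 h. Fluorescence polarization read at 480/520 nm; relative FP loss versus reference controls gave remaining enzyme activity.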

Chain of Parkinson's disease protein 7 (PARK7/DJ1) (Q99497 whole entry, looked up): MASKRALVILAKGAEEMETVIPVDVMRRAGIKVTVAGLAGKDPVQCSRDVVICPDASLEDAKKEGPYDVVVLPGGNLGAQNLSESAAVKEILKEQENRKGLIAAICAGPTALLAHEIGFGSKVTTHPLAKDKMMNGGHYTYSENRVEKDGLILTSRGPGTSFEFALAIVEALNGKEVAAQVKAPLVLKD

**Q.** For `Cl.ClCCn1cc(-c2ccccc2)cn1`, which Inhibition % is on record?
**A.** 6.06%

**Q.** How did the Inhibition % turn out when `C=CC(=O)N1CCC(OCC2CC2)CC1` was run?
**A.** -0.254%

**Q.** Which Inhibition % does the source give for `Cc1cc(C)nc(C#N)c1` here?
**A.** 9.14%

**Q.** Which Inhibition % does the source give for `CC1(C)OB(c2ccc(C3CCC(=O)N3)cc2)OC1(C)C` (centres unmarked) here?
**A.** 6.79%

**Q.** Which Inhibition % does the source give for `NC(=O)COc1ccc(C(=O)CCl)cc1` here?
**A.** 5.31%

**Q.** Which Inhibition % does the source give for `Cc1cc(C(=O)Cn2cnc(C#N)n2)c(C)n1C` here?
**A.** 18.2%

**Q.** Which Inhibition % does the source give for `N[C@@H]1CCN(C(=O)C=Cc2cc3ccccc3o2)C1` here?
**A.** 18.2%

**Q.** With `COc1cc(OC)c(OC)cc1CS` as the compound, how does the Inhibition % read?
**A.** 63.9%

**Q.** How did the Inhibition % turn out when `Cc1cnc2ccccc2c1S(=O)(=O)F` was run?
**A.** 95.2%

**Q.** For `O=C(CCl)c1ccc(C(F)(F)F)cc1`, which Inhibition % is on record?
**A.** 12%

**Q.** With `CC(=O)Nc1ccc(OC(=O)N2CCCC2)cc1` as the compound, how does the Inhibition % read?
**A.** 8.48%

**Q.** `C=CC(=O)N(C)CC(=O)Nc1cc(C)c(=O)n(C)c1` was tested. Which Inhibition % did it give?
**A.** 54.5%

**Q.** `O=C(CCl)Nc1nc2c(F)c(F)c(F)cc2s1` was tested. Which Inhibition % did it give?
**A.** -4.93%

**Q.** How did the Inhibition % turn out when `O=c1[nH]c(-c2cccc(S(=O)(=O)F)c2)nc2sc3c(c12)CCC3` was run?
**A.** 88.5%

**Q.** How did the Inhibition % turn out when `O=C(CCl)Nc1ccc2[nH]c(C(F)(F)F)nc2c1` was run?
**A.** 45%

**Q.** How did the Inhibition % turn out when `O=C(CSC(F)(F)F)Nc1cccc(S(=O)(=O)F)c1` was run?
**A.** 99.8%

**Q.** For `CC1CCC(N(C)C(=O)CCl)CC1` (centres unmarked), which Inhibition % is on record?
**A.** 101%

**Q.** With `COc1ccc(C(=O)CCl)cc1` as the compound, how does the Inhibition % read?
**A.** 3.52%

**Q.** For `Cc1ccc(CN(C)C(=O)CCl)cc1`, which Inhibition % is on record?
**A.** 68.9%

**Q.** `C=CC(=O)N1CC(=O)Nc2ccccc21` was tested. Which Inhibition % did it give?
**A.** 10%

**Q.** With `O=C(CCl)NNC(=O)C1CC1` as the compound, how does the Inhibition % read?
**A.** 1.1%

**Q.** `Cc1cc(C)cc(OC(=O)N2CCOCC2)c1` was tested. Which Inhibition % did it give?
**A.** 6.2%

**Q.** How did the Inhibition % turn out when `NC(=O)Nc1ccc(C(=O)CCl)cc1` was run?
**A.** 89.6%

**Q.** With `O=C1OCCC1Sc1ccc2ccccc2n1` (centres unmarked) as the compound, how does the Inhibition % read?
**A.** -0.865%

**Q.** How did the Inhibition % turn out when `CC(C)CC(=O)NNS(=O)(=O)c1cccc(S(=O)(=O)F)c1` was run?
**A.** 98.2%

**Q.** With `O=C(CCl)Nc1cccc(C(=O)O)c1` as the compound, how does the Inhibition % read?
**A.** 13.2%

**Q.** With `Cc1ccc(NC(=O)CCl)cc1S(=O)(=O)N(C)C` as the compound, how does the Inhibition % read?
**A.** 10.4%

**Q.** For `C=CC(=O)N1CCCc2c1nc[nH]c2=O`, which Inhibition % is on record?
**A.** 20.2%

**Q.** Which Inhibition % does the source give for `O=Cc1cccc(C(=O)O)c1O` here?
**A.** 24.2%

**Q.** With `N#Cc1ccnc(C(F)(F)F)c1` as the compound, how does the Inhibition % read?
**A.** 14.9%

**Q.** `O=C1OC[C@@H]2CN(Cc3ccccc3)C[C@H]12` (racemic) was tested. Which Inhibition % did it give?
**A.** 6.21%

**Q.** For `COc1cc(NC(=O)OC(C)(C)C)ccc1B1OC(C)(C)C(C)(C)O1`, which Inhibition % is on record?
**A.** 14.5%

**Q.** Which Inhibition % does the source give for `CS(=O)(=O)c1cccc(NC(=O)CCl)c1` here?
**A.** 7.34%

**Q.** Which Inhibition % does the source give for `O=C(C1CCOCC1)N1CCCC(S(=O)(=O)F)C1` (centres unmarked) here?
**A.** 8.98%

**Q.** `C=CC(=O)Nc1cc(S(=O)(=O)N(C)C)ccc1Cl` was tested. Which Inhibition % did it give?
**A.** 6.55%

**Q.** Which Inhibition % does the source give for `CNC(=O)CNS(=O)(=O)C=Cc1ccccc1` here?
**A.** 6.07%

**Q.** For `CCc1cnccc1C(=O)N1CCCC(C2OCCO2)C1` (centres unmarked), which Inhibition % is on record?
**A.** 12.5%

**Q.** `CC(C)(C)C(=O)NCc1ccc(C(=O)CCl)s1` was tested. Which Inhibition % did it give?
**A.** 76.2%

**Q.** `Cc1ccc(Sc2ccc(NC(=O)CCl)cc2)c(C)c1` was tested. Which Inhibition % did it give?
**A.** 25.5%

**Q.** How did the Inhibition % turn out when `O=C1OCCC1Sc1ncnc2sccc12` (centres unmarked) was run?
**A.** 6.21%

**Q.** Which Inhibition % does the source give for `O=C(NCc1ccccc1)N1CCCCC1C1OCCO1` (centres unmarked) here?
**A.** 6.92%

**Q.** With `c1cc(OCC2CO2)c2cc[nH]c2c1` (centres unmarked) as the compound, how does the Inhibition % read?
**A.** -2.42%

**Q.** `Cc1cc(I)ccc1NC(=O)CCl` was tested. Which Inhibition % did it give?
**A.** 7.36%

**Q.** For `COC1CCN(c2nc(C#N)c(Cl)s2)CC1`, which Inhibition % is on record?
**A.** 7.16%

**Q.** `CC(NC(=O)Oc1ccccc1)C(=O)O` (centres unmarked) was tested. Which Inhibition % did it give?
**A.** 10.1%

**Q.** `O=C(CCl)Nc1cc(Cl)cc(Cl)c1` was tested. Which Inhibition % did it give?
**A.** 9.47%

**Q.** How did the Inhibition % turn out when `Cc1cc(S(N)(=O)=O)cc(NC(=O)CCl)c1C` was run?
**A.** 2.37%

**Q.** `C=CC(=O)N1CCN(CC2CCOCC2)CC1` was tested. Which Inhibition % did it give?
**A.** 12.9%

**Q.** With `O=C(CCl)N1CCCCCC1` as the compound, how does the Inhibition % read?
**A.** 14.9%

**Q.** How did the Inhibition % turn out when `O=S(=O)(F)c1ccc(C(F)(F)F)nn1` was run?
**A.** 8.52%

**Q.** With `Cc1nccc(NS(=O)(=O)c2ccc(S(=O)(=O)F)cc2)n1` as the compound, how does the Inhibition % read?
**A.** 57.9%

**Q.** How did the Inhibition % turn out when `C=CC(=O)N1CC(C)OC2(CCOC(C)C2)C1` (centres unmarked) was run?
**A.** 9.19%

**Q.** `Cc1csc(C(C#N)=Cc2cccc3c2OCCCO3)n1` was tested. Which Inhibition % did it give?
**A.** 1.3%

**Q.** How did the Inhibition % turn out when `O=C1CCCN1CCCl` was run?
**A.** 5.09%

**Q.** How did the Inhibition % turn out when `C=CC(=O)NC1CCN(c2ncccc2F)C1` (centres unmarked) was run?
**A.** 14.9%

**Q.** `Cc1cccc(-n2cc(C(=O)CCl)nn2)c1` was tested. Which Inhibition % did it give?
**A.** 95.4%

**Q.** How did the Inhibition % turn out when `O=C1CN(C(=O)CCl)c2ccccc2N1` was run?
**A.** 56.7%

**Q.** How did the Inhibition % turn out when `O=C(CCl)Nc1cc(Cl)ccc1C(=O)O` was run?
**A.** 47.9%

**Q.** How did the Inhibition % turn out when `Cc1c(C#N)c(NC(=O)CCl)n(C2CCCCC2)c1C` was run?
**A.** 15.6%

**Q.** Which Inhibition % does the source give for `O=C(CCl)N1CCc2cc([N+](=O)[O-])ccc21` here?
**A.** 5.06%

**Q.** With `CCN(C(=O)CCl)C1CCCCC1` as the compound, how does the Inhibition % read?
**A.** 9.37%

**Q.** How did the Inhibition % turn out when `NC(=O)N1CCc2cc(S(=O)(=O)F)ccc21` was run?
**A.** 10.9%
